Compound activity as filed in PubChem.
OPRM1-OPRD1 ag – OPRM1-OPRD1 heterodimerization agonism; P35372+P41143; cells, luminescence; activation, % at 9.3 µM; hit rate 0.3% among 340,000; AID 504326; in the data active means activation above about 18%;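 further: 0% = vehicle-treated cells and 100% = reference agonist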
MIN6 prolif – MIN6 beta-cell proliferation induction | AID 2380 | MIN6 cells proliferation, ATPlite luminescence, 48 h; cells starved in 0.2% serum; 100% = growth in 10% serum | proliferation, % at 10 µM | hit rate 0.29% among 330,000;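 active means compounds whose signal lies at least 3.5 SD above the mean of all wells on their plate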;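 further: 0% = DMSO-treated cells in low-serum medium and 100% = 10% serum control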
MOR-DOR inv ag – inverse agonist of human OPRM1-OPRD1 heterodimerization | P35372+P41143 | hit rate 0.21% among 340,000 | cell-based MOR-DOR heterodimer luminescence, inverse agonism | AID 504357 | inhibition, % at 9.3 µM; in the data active means inhibition above about 22%, passing the limit was not always enough;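 further: 0% = cells with DMSO and 100% = wells without cells with DMSO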
pCIP destab – p/CIP protein destabilization. F442A p/CIP-EGFP cells, EGFP fluorescence, 16 h. decrease of EGFP signal, % at 10 µM. hit rate 0.01% among 290,000. AID 1984;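 active means EGFP signal decrease of at least 30% at 10 µM or well 3 SD below plate mean, unless failing retest; inactive means the rest, including hits failing retest or dose response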
HTR5A ag – activates human HTR5A in OPRM1-OPRD1 agonist counter-screen; activation, % at 9.3 µM; HTR5A agonist assay, luminescence, cell-based; hit rate 0.61% among 340,000; AID 504692; in the data active means activation mostly above about 9.5%, no sharp cut-off; inactive means mostly below about 7.6%;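 further: 0% = cells with vehicle only and 100% = reference agonist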
HTR5A inv ctr – HTR5A inverse agonism, opioid heterodimer counter-screen; HTR5A cell line, luminescence; hit rate 0.083% among 340,000; AID 504634; inhibition, % at 9.3 µM; in the data active means inhibition mostly above about 23%, no sharp cut-off; inactive means mostly below about 18%;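 further: 0% = cells with DMSO and 100% = no-cell wells with DMSO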
* = called active by the depositor; x = not tested or not shown. The list is not random: actives were taken first. Their share in the collection is about 1.4%.

SMILES	OPRM1-OPRD1 ag	MIN6 prolif	MOR-DOR inv ag	pCIP destab	HTR5A ag	HTR5A inv ctr
Cc1ccc(C(=O)Sc2cccccc2=O)cc1	-9	-6	40*	7	-10	34*
O=C(Nc1cccc(Cl)c1)Nc1cc(S(=O)(=O)N2CCCCC2)ccc1Cl	2	-6	-13	-10	1	-2
O=S(=O)(Nc1ccc(-c2ccc3nncn3n2)cc1)c1ccc(Cl)s1	1	3	-7	x	10*	-5
COc1ccc(CNc2ncnc3sccc23)cc1OC	0	1	2	-14	1	-1
CCOc1ccc(N(CC(=O)NCc2ccc(F)cc2)C(=O)CCC(=O)Nc2nccs2)cc1	1	0	-7	4	13*	-11
CC(=O)N/C(=C\c1ccccc1)C(=O)OCc1cccc(S(=O)(=O)N(C)C)c1	0	x	-2	-3	9.4*	-34
Cc1nn(C)c(C)c1/C=N/NC(=O)c1csc2ccccc12	x	-2	x	-6	x	x
Cc1ccc(C2OC34CCCCCC3C(C#N)(C(=N)O4)C2(C#N)C#N)cc1 (stereo unspecified)	-1	9.0*	6	8	0	10
Cc1nn(CC(=O)Nc2ccc(N3CCOCC3)cc2)c(C)c1[N+](=O)[O-]	-2	2	8	x	4	-17
COCCN(CC(=O)Nc1cccc(C)c1C)C(=O)c1cc(-c2ccncc2)nc2ccccc12	-1	-3	3	x	6	-17
CCN(CC)S(=O)(=O)c1ccc(NC(=O)Nc2cccc(C(F)(F)F)c2)cc1	6	-6	-31	-1	13*	13
Oc1ccc(-c2n[nH]c(=S)n2Cc2ccccc2)cc1	-2	-4	10	-9	-2	-16
O=C(Nc1ccncc1)Nc1cccc(C(F)(F)F)c1	4	-2	-12	3	10*	-53
CC1CCC/C(=C\c2ccc(O)cc2)C1=O (stereo unspecified)	-3	-2	14	x	-1	14
Cc1ccc2sc(N(CCCN(C)C)C(=O)c3ccc(S(=O)(=O)N4CCOCC4)cc3)nc2c1C	-3	-2	15	x	0	0
Cc1cc(NC(=O)CSc2nnc(C(F)(F)F)n2C)no1	-3	-3	11	x	-1	2
COc1cc(/C=N/NC(=O)c2ccccc2O)ccc1OCC(=O)Nc1ccccc1	-3	-4	17	-4	2	18
N#Cc1c(NC(=O)C2CC(c3c(F)cccc3Cl)=NO2)sc2c1CCC2 (stereo unspecified)	0	0	-1	1	5	-12
O=C(CN1C(=O)/C(=C/c2ccccc2)SC1=S)NC1C=CS(=O)(=O)C1 (stereo unspecified)	-1	-1	7	-10	12*	-16
COc1ccc(CN2C(=O)C(CC(C)C)Nc3ncnc(N4CCN(c5ccccc5)CC4)c32)cc1 (stereo unspecified)	-2	-8	14	x	0	-16
CCOC(=O)C1(CCOc2ccccc2)CCN(Cc2ccc(O)cc2)CC1	0	-1	-2	6	-8	27
Cc1c(C(=O)OCC(C)C)[nH]c2c1C(=O)CC(c1ccco1)C2 (stereo unspecified)	2	-6	-9	-15	5	-13
CCCCc1c(C)nn(-c2nnc3c4ccccc4n(C)c3n2)c1C	8	-3	-45	-1	12*	-42
Cc1ccc(NC(=O)COc2cccc3c2OC(C)(C)C3)c(O)c1	-3	4	10	x	13*	-45
O=C(CSc1ncn[nH]1)Nc1ccc(Cl)c(Cl)c1	-3	-3	16	-6	8.7*	6
SMILES	OPRM1-OPRD1 ag	MIN6 prolif	MOR-DOR inv ag	pCIP destab	HTR5A ag	HTR5A inv ctr
O=C(NCC1(c2ccccc2)CCCC1)C(=O)NCC1(c2ccccc2)CCCC1	1	x	-3	-5	9.9*	9
COc1ccccc1CN=C1NC(=O)C(CC(=O)Nc2ccc(C(C)=O)cc2)S1 (stereo unspecified)	0	3	-2	-5	13*	8
Cc1cccc(CC(=O)NCCN2CCOCC2)c1	0	0	1	-4	4	-8
CCOC(=O)C1C(=O)NC(C(=O)OCC)(C(=O)OCC)C1C(C)CC (stereo unspecified)	-2	x	10	x	1	-4
CCOC(=O)N1CCC(NC(=O)CSCc2nc(-c3ccc(OC)cc3)oc2C)CC1	-3	10	15	-1	11*	-16
Cc1ccc(C(=O)O)cc1NC(=S)NC(=O)c1ccc(-c2ccc(Cl)cc2)o1	-2	-3	10	-8	12*	-5
CCN(CC)C(=O)[C@H]1C[C@H](CC(=O)NCCCn2ccnc2)C(=O)N2CCc3c([nH]c4cc(CCC(=O)N(C)C)ccc34)[C@]12C	-3	x	15	x	2	-6
Cc1cc(C)n2nc(C(=O)OCC(=O)NCc3ccc(F)cc3)nc2n1	-1	0	5	x	-3	1
COc1ccc(CCNC(=O)/C=C\c2ccccc2)cc1OC	-1	1	5	-11	-2	6
O=C(COc1ccc2oc(-c3ccccc3)cc(=O)c2c1)Nc1ccccc1	0	-2	3	6	12*	-17
CS(=O)(=O)NCCSc1cc(C(F)(F)F)nc2ccccc12	-4	-1	21	-12	12*	2
CC(C)CNc1nc(N)c([N+](=O)[O-])c(NCC2CCCO2)n1 (stereo unspecified)	0	3	2	-5	3	-5
Cn1c(N)c(C(=O)COC(=O)COc2ccc(Cl)cc2Cl)c(=O)n(C)c1=O	3	-2	-13	x	-3	10
CCn1c(NCc2ccccn2)nc2c1c(=O)n(C)c(=O)n2C	-2	1	11	-8	14*	4
CCC(CC)C(=O)c1c[nH]c(C(=O)NCc2ccccn2)c1	1	-3	-5	-3	9.1*	-23
Cn1c2ccccc2c(=O)c2ccc(NCCc3cccs3)cc21	6	-6	-35	x	14*	-19
COc1ccc(CCNC(=O)COC(=O)c2ccccn2)cc1	1	0	-4	x	0	-1
O=C(CCC1CCCC1)N1CCN(C(=O)C2CC2)CC1	1	-2	-9	-16	0	-10
CCCn1c(SCC(=O)N2CCc3ccccc32)n[nH]c1=O	-4	-1	20	x	-1	5
N#Cc1cnn(-c2ccccc2)c1NC(=O)CN1CCOCC1	x	-1	x	3	x	x
COC(=O)CNC(=O)COC(=O)/C=C/c1cccs1	-2	-2	11	4	1	-2
Cc1cc(C)c2sc(N(CCCN(C)C)C(=O)c3ccc(S(=O)(=O)N4CCc5ccccc5C4)cc3)nc2c1	29*	-7	-158	x	33*	-82
O=S(=O)(c1cccc2ccccc12)N1CCC2CC1c1cc(Cl)ccc12 (stereo unspecified)	0	x	2	x	0	-1
